Most compounds without a hit are left out; they make up all but 9% or so of the library.
12-LOX inh – Primary qHTS assay for inhibitors of human arachidonate 12S-lipoxygenase (ALOX12): Round 2. Polyunsaturated fatty acid lipoxygenase ALOX12 (Homo sapiens), P18054. Potency, µM (highest dose often 108 µM), for the others: at the top dose activity change, negative = inhibition, hits mostly inhibitors. purified 12hLO, xylenol orange hydroperoxide absorbance. 580,000 compounds, 1.1% hits; further: on the % scale 0 is the no-effect control and ±100 the full control effect
Target sequence (P18054 whole entry, looked up): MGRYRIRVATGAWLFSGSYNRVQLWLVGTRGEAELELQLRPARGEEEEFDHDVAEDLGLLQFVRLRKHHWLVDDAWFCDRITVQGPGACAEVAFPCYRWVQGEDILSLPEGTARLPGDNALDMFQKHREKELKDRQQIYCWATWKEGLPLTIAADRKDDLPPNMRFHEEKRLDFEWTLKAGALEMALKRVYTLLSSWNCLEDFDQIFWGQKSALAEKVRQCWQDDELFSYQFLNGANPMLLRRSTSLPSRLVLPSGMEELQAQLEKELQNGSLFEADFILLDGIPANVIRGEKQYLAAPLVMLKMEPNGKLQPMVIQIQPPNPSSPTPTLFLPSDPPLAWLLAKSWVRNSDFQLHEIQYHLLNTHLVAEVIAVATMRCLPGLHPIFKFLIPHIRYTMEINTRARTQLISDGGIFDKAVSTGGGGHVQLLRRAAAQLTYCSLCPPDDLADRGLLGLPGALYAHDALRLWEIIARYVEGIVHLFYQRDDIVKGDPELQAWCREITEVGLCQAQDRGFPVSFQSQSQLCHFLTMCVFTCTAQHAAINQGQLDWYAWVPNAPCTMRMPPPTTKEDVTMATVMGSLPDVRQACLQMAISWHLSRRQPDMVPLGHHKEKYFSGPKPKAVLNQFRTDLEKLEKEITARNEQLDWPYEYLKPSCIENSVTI
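Purified human 12hLO (150 nM final) in 25 mM Hepes, 0.01% Triton X-100, pH 7.0 was preincubated 15 min at room temperature with compound. Then 40 uM arachidonic acid was added, 30 min. Hydroperoxide was read by Fe-XO absorbance ratio 573/405 nm.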
BAZ2B inh – qHTS Assay for Inhibitors of BAZ2B. Bromodomain adjacent to zinc finger domain protein 2B (Homo sapiens), Q9UIF8. AlphaScreen BAZ2B-H3K14Ac peptide displacement. Potency, µM (top dose mostly 114 µM), for inactives: at the highest dose activity change, negative = inhibition, hits mostly inhibitors. 360,000 compounds, 4.4% hits. AID 504333, 2011; further: on the % scale 0 is the no-effect control and ±100 the full control effect; nearly all actives have a fitted effect of over 60% in size
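BAZ2B 50 nM plus b-H3(5-23)K14Ac 50 nM, PBS pH 7.4/0.01% Tween-20, 30 min RT; compound added (max 110 uM), 30 min RT; streptavidin donor/Ni-chelate acceptor beads 10 ug/mL final, 20 min dark; AlphaScreen read.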
PLK1 PBD inh – qHTS for Inhibitors of PLK1-PDB (polo-like kinase 1 - polo-box domain): Primary Screen. Serine/threonine-protein kinase PLK1 (Homo sapiens), P53350. Plk1 PBD binding of FITC phosphopeptide, fluorescence polarization. Potency, µM, without a hit: max response, negative = inhibition, most hits filed as inhibitors. 360,000 compounds, 2.8% hits. AID 720504, 2013; further: series mostly up to about 57 µM; on the % scale 0 is the no-effect control and ±100 the full control effect; nearly all actives have a fitted effect of over 65% in size
HP1b binding inh – HTS for Inhibitors of HP1-beta Chromodomain Interactions with Methylated Histone Tails; Chromobox protein homolog 1 (Homo sapiens), P83916; Potency, µM (top dose mostly 114 µM), for inactives: top-dose activity change, negative = inhibition, hits mostly inhibitors; 390,000 compounds, 0.56% hits; AlphaScreen HP1-beta / biotin-H3K9me3 peptide binding; further: nearly all actives have a fitted effect of over 70% in size
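HP1-beta protein (50 nM final) preincubated 30 min at room temperature with biotinylated H3(1-18)K9me3 peptide (50 nM) in PBS pH 7.4, 0.01% Tween-20, then compound added for 30 min. AlphaScreen streptavidin donor/nickel chelate acceptor beads (10 ug/mL final), 30 min dark, luminescence read.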
JMJD2A Tudor inh – qHTS Assay for Inhibitors of JMJD2A-Tudor Domain | AID 504339, 2011 | AlphaScreen JMJD2A-Tudor / H3K4me3 peptide binding | Potency, µM (series often up to 114 µM), for inactives: top-dose activity change, negative = inhibition, actives largely listed as inhibitors | 390,000 compounds, 4.4% hits | Lysine-specific demethylase 4A (Homo sapiens), O75164; further: on the % scale 0 is the no-effect control and ±100 the full control effect; nearly all actives have a fitted effect of over 50% in size
G9a inh – qHTS Assay for Inhibitors of Histone Lysine Methyltransferase G9a. G9a H3K9 monomethylation, AlphaScreen, 2 h. 350,000 compounds, 8.8% hits. Potency, µM (series often up to 102 µM), for inactives: top-dose activity, negative = inhibition, usual class: inhibitors. Histone-lysine N-methyltransferase EHMT2 (Homo sapiens), Q96KQ7; further: on the % scale 0 is the no-effect control and ±100 the full control effect; nearly all actives have a fitted effect of over 75% in size
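Quantitative HTS format: methyltransferase activity on a biotin-tagged H3K9 peptide is measured by AlphaScreen, using a rabbit anti-monomethyl-H3K9 antibody with streptavidin donor and anti-IgG acceptor beads. Final levels are 20 nM enzyme, 500 nM peptide, 20 uM SAM; 2 h RT.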
* = called active by the depositor; i = inactive; u = inconclusive; x = no result shown; [ ] = dose if it differs, or a comment. The call rests on the fitted dose curve; in most records, active means well fitted curve in the direction sought with a large enough effect; inconclusive means small, poorly fitted or top-dose-only effect, or another doubt; inactive means no such curve, though single readings can be large; an effect the other way counts as inactive or inconclusive. Potency means the concentration at half of the fitted maximal effect.

SMILES	12-LOX inh	BAZ2B inh	PLK1 PBD inh	HP1b binding inh	JMJD2A Tudor inh	G9a inh
COc1ccc(OC)c2sc(Cl)nc12	-10.2%	8.5%	18.9µM*	-3.6%	3.5%	28.2µM*
CCOC(=O)[C@]12CCCC=C1N(CCC1=CCCCC1)C(=O)[C@H](CC(=O)NCc1cccc3ccccc13)C2	1.8%	x	1.4%	x	x	x
O=C(CSc1ccc([N+](=O)[O-])cc1)c1ccccc1	u	x	u	-5.5%	-29.2%	x
Cc1ccc(OCC(F)(F)F)c(N)c1	-14.1%	x	x	x	x	x
CCn1cc(C(=O)NCc2ccco2)c2cc(OC)c(OC)cc2c1=O	1.8%	5.1%	0.9%	16.9%	-16.7%	u
S=C(NCCN1CCOCC1)N/N=C/c1cccs1	i	-11.0%	-7.8%	30.3%	-26.8%	30.7%[2.33 µM]
COc1ccc(C(Nc2cc(C)ccn2)c2ccc3ccc(C)nc3c2O)cc1 (stereo not given)	u	-25.0%	15µM*	-12.7%	u	3.98µM*
O=C(C=C1CCN(c2ncc(C(F)(F)F)cc2Cl)CC1)NNC(=O)Nc1ccccc1	0.0%	2.7%	-2.8%	18.9%	-12.0%	11.2µM*
OCC1OC(n2cnc3c(=S)nc[nH]c32)C(O)C1O (stereo not given)	x	x	x	u	20µM*	15.8µM*
Cn1c(=O)c2[nH]c(CN3CCCCC3)nc2n(C)c1=O	-19.4%	x	2.5%	u	3.98µM*	x
Nc1c(-c2ccc3c(c2)OCCO3)oc2ccccc2c1=O	-12.5%	34.0%	u	45.3%	30.0%[57.1 µM]	50.1µM*
COc1ccc(/C=C2\Oc3cc(OS(C)(=O)=O)ccc3C2=O)c(OC)c1	-17.9%	x	x	x	x	x
CCN(CC)c1ccc(C=C2SC(=S)NC2=O)cc1	-1.1%	x	50.1%	u	u	x
COC(=O)c1cc2sc(Cl)cc2n1Cc1nc(-c2ccc(OC)cc2)oc1C	-24.7%	-19.8%	x	33.0%	-5.1%	-1.4%[59 µM]
CCN1C(=O)/C(=C2/SC(C)=C(C)N2CC)SC1=S	u	-1.7%	-10.2%	5.4%	-18.6%	0.3%
Cc1c(C(=O)Nc2cnc3ccccc3c2)cccc1[N+](=O)[O-]	-40.9%	x	x	x	x	x
CC(C)c1ccc(C2(C)NC(=O)N(C(C)C(=O)Nc3ccc(N4CCOCC4)cc3)C2=O)cc1 (stereo not given)	1.1%	-31.7%	2.4%	36.2%	-24.7%	56.2µM*
COc1ccc(Nc2nc(C)c(NC(=O)c3cccc(C)c3)c(Nc3ccc(OC)cc3)n2)cc1	35.5µM*	x	x	x	x	x
O=C(N/N=C/c1cccnc1)c1cccc(F)c1	87.0%	6.0%	-7.3%	43.7%	1.4%	13.1%
CC1CCC(NC(=S)NCCN(C)C)CC1 (stereo not given)	-20.9%	50.1µM*	-3.1%	3.2%	7.94µM*	39.8µM*
CCN(CC)CCn1c(SCC(=O)Nc2ccc3c(c2)CCC3)nc2ccccc2c1=O	u	u	-2.7%	-0.9%	-32.1%	8.2%[2.33 µM]
CC(=C1SC(=S)NC1=O)c1ccc(Cl)c(O)c1	28.2µM*	x	x	x	x	x
CCOC(=O)c1ccc2c(c1)n(CCCS(=O)(=O)[O-])c(/C=C/c1ccc(Cl)cc1)[n+]2CC	10.8%	0.4%	-5.8%	18.9%	2.8%	x
CCc1cc(=O)oc2c(C)c(OC(C)C(=O)NC3CC(C)(C)NC(C)(C)C3)ccc12 (stereo not given)	0.7%	-4.2%[57.1 µM]	-14.8%	10.1%	-18.1%	-10.7%
CCc1nc2ccc(C(=O)N3CCN(S(=O)(=O)CC)CC3)cn2c1N(C)CCC(C)C	-16.5%	x	-6.1%	x	x	x
SMILES	12-LOX inh	BAZ2B inh	PLK1 PBD inh	HP1b binding inh	JMJD2A Tudor inh	G9a inh
Cc1ccc(NC(=O)c2cccs2)cc1S(=O)(=O)Nc1cccc(Cl)c1	-27.5%	-32.6%	-16.1%	29.2%	-21.3%[57.1 µM]	-1.0%[59 µM]
CC(=O)Nc1c(C)cc(OCC(=O)O)cc1C	14.1%	0.6%	u	24.5%	-4.2%	u
CCOc1ccccc1NC(=O)CSc1nnc2ccc(-c3ccncc3)nn12	-5.0%	-0.6%	-20.9%	8.6%	-3.7%[11.4 µM]	-1.7%
Cc1ccccc1-n1c(SCC(=O)c2c(N)n(C3CC3)c(=O)[nH]c2=O)nnc1N1CCOCC1	164.0%	-1.8%	-7.6%	20.5%	-10.8%	10µM*
CCN(CC)c1ccc(NC(=O)c2ccccc2F)cc1	u	44.7µM*	-5.0%	-14.3%	u	u
CSCCC(NC(=O)c1ccccc1Cl)C(=O)NC1CCN(Cc2ccccc2)CC1 (stereo not given)	-10.2%	-38.4%	-7.9%	0.4%	-16.2%	1.58µM*
CCn1c(CN2CCOCC2)nnc1SCC(=O)Nc1ccccc1C	81.7%	-15.8%	4.2%	19.5%	-6.1%	10.7%
Oc1ccc(/C=C/c2nc(-c3ccccc3O)n(-c3ccccc3)n2)c(O)c1	u	31.6µM*	x	1.2%	u	u
CCC(=O)Nc1ccc(NC(=S)NC(=O)/C=C/c2ccco2)cc1	u	-30.6%	u	-9.3%	u	-9.3%[0.501 µM]
Cc1cnn(CC(=O)N2CCC3(CC2)CN(c2ncccn2)CC3CO)c1 (stereo not given)	56.0%	x	x	x	x	x
COc1ccc2c(CC(=O)OCC(=O)Nc3cc(C)c(C)cc3[N+](=O)[O-])coc2c1	-1.7%	u	-6.3%	u	u	20µM*
COc1ccc(NC(=O)CN(C)CC(=O)Nc2cccc(F)c2)cc1S(=O)(=O)N1CCCCC1	-19.8%	x	2.5%	u	2.82µM*	x
O=C(N/N=C1/CC2C=CCC12)c1ccco1 (stereo not given)	-0.4%	-28.3%	29.9µM*	8.8%	50.1µM*	-6.5%[59 µM]
CC(=O)/C(=N/Nc1ccccc1C)N1CCOCC1	-22.6%	-1.9%	-13.2%	0.8%	56.2µM*	1µM*
Cc1ccc2nc3ccc(N4CCCCCCC4)nn3c(=O)c2c1	-7.7%	0.3%	-2.5%	49.3%	2.7%	10.5%
CCCCN(C(=O)Cc1ccc(S(=O)(=O)N2CCOCC2)s1)c1c(N)n(CCCC)c(=O)[nH]c1=O	-4.7%	4.4%	-6.1%	28.4%	-7.6%	56.2µM*
CSc1ccc(NC(=O)c2cccnc2)cc1C#N	1.7%	-14.7%	-9.7%	26.9%	0.0%	50.1µM*

Screens (PubChem)
